“And” between values parts separate entries of the source, which are not always exact repeats. Equal entries are not always repeated. The campaign covered roughly 390,000 compounds. About 4,700 (1.2%) were called active. Another 4% or so got no clear call; they are omitted. Calls come from the whole dose curve; as a rule, active = well fitted inhibition curve with a large enough effect; inconclusive = small, poorly fitted or top-dose-only effect, or another doubt; inactive = no such curve, though single readings can be large or run the other way. Shown is part of a subset that was picked to be rich in actives. Some compounds were tested as several samples or in several runs, with calls that do not always agree.
% is set by controls: 0 for no effect and ±100 for the full control effect; potency is the fitted concentration of half-maximal effect.

Sequence of DNA polymerase eta (Homo sapiens) (Q9Y253 whole entry, looked up): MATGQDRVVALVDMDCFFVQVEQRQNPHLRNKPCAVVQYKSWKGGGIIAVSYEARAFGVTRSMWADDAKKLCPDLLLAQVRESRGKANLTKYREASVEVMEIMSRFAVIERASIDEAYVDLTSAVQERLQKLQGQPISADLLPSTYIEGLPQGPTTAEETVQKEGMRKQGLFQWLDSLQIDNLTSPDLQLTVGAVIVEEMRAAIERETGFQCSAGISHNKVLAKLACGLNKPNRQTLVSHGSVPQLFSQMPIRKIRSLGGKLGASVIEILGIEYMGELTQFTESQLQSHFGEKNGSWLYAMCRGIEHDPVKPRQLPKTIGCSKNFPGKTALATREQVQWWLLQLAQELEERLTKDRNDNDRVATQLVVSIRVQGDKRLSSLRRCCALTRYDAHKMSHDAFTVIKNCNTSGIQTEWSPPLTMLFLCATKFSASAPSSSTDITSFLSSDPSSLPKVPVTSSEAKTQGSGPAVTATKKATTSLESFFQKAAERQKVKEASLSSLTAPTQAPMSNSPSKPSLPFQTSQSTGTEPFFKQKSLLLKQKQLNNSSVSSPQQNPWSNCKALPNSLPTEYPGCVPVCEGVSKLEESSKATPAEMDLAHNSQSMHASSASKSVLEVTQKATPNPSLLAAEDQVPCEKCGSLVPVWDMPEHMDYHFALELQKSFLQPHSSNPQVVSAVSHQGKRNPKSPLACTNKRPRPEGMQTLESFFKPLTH

The assay deals with DNA polymerase eta (Homo sapiens) (UniProt Q9Y253). Kind of assay: qHTS for Inhibitors of Polymerase Eta. The conditions noted are these: recombinant Pol eta, fluorescent DNA replication assay; series mostly up to 114 µM; activity change, negative = inhibition: at the top concentration. The method in brief:
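Fluorescent replication assay: 50 nM final substrate added after a 15 min room-temperature compound preincubation with 10 nM enzyme. Signal taken at 0 min and again at 10 min.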
In general terms: Quantitative high-throughput screening tests each substance at several concentrations.
As to `CCCNC(=O)C1CCN(c2nc3ccc(C)cc3[nH]2)CC1`, the “activity change, negative = inhibition” value was -9.68% (inactive).

`COc1ccc(OC)c(CCNC(=O)CCCn2c(=O)c3cccn3c3cccnc32)c1`: the “activity change, negative = inhibition” value was -8.68% (inactive).

On to `NC(=O)CCN1CCN(S(=O)(=O)/C=C/c2ccccc2)CC1`, for which the “activity change, negative = inhibition” value was 11.3% (inactive).

In the case of `O=c1cc(CSc2ncn[nH]2)[nH]c2ccc(F)cc12`, the “activity change, negative = inhibition” value was -5.87% (inactive).

For the compound `COc1ccc(Cn2c(C(=O)O)c(CNCc3cccc(OC)c3)c3ccc(C)cc32)cc1`, the “activity change, negative = inhibition” value was -16.4% (inactive).

For `Fc1ccc(Nc2nc(SCc3ccccc3Cl)nc3ccccc23)cc1`, the “activity change, negative = inhibition” value is -14.4% (inactive).

Turning to `CC1CCN(C(=O)CSc2nnc(-c3ccco3)n2N)CC1`, the “activity change, negative = inhibition” value was -18.2% (inactive).

With `C#CCOCCOCCOCCNc1nc(N2CCN(C(=O)CCCCCCCCCCNC(=O)[C@H]([C@@H](C)CC)n3cc(CCCCN=C(N)N)nn3)CC2)nc(N2CCN(C(=O)CCCCCCCCCCNC(=O)[C@H](CO)n3cc(CCCSC)nn3)CC2)n1`, the Potency is 50.1 µM (active).

In the case of `O=c1c2ccccc2n(Cc2cccc(Cl)c2)c(=O)n1Cc1ccccc1`, the “activity change, negative = inhibition” value was -6.01% (inactive).

Regarding `Cc1nc2ccn(Cc3cccnc3)c(=O)c2cc1C(=O)N1CCN(c2ccccc2F)CC1`, the “activity change, negative = inhibition” value was 2.45% (inactive).

On to `Cc1ccccc1NC(=O)c1c(NC(=O)c2ccccc2F)sc2c1CCC(C)C2` (stereo not drawn), for which the “activity change, negative = inhibition” value is -16.9% (inactive).

As to `Cn1c(N)c(C(=O)COC(=O)c2ccccc2NCc2ccco2)c(=O)n(C)c1=O`, the “activity change, negative = inhibition” value was -3.1% (inactive).

Take `CCOc1ccccc1C(=O)Nc1ccc2c(c1)N(C)C(=O)c1ccccc1S2`: the “activity change, negative = inhibition” value is -13.7% (inactive).

With `CCOc1ccc(S(=O)(=O)N(CC(=O)NCCSCc2ccc(C)cc2)c2ccccc2)cc1`, the “activity change, negative = inhibition” value is -3.84% (inactive).

Regarding `Cn1nnnc1SCc1cc(=O)[nH]c2ccccc12`, the “activity change, negative = inhibition” value was -4.32% (inactive).

For the compound `COc1ccc(OCC(=O)Nc2cccc(C(=O)OCc3cc(=O)n4nc(C)sc4n3)c2)cc1`, the “activity change, negative = inhibition” value is -20.5% (inactive).

Take `Cc1nc2c(C(=O)NCc3ccc4c(c3)OCO4)c[nH]n2c(=O)c1Cc1ccccc1F`: the Potency is 89.1 µM (active).

In the case of `N#C/C(=C\c1ccc(O)c(O)c1)C(=O)NCc1ccccc1`, the Potency result was “inactive and 11.2 µM (active)”.

Take `CC(C)c1ccc(C2C(C(=O)c3ccco3)=C(O)C(=O)N2CC2CCCO2)cc1` (stereo not drawn): the “activity change, negative = inhibition” value was -8.95% (inactive).

Turning to `COc1ccccc1-n1c(SCC(=O)O)nc2sc3c(c2c1=O)CCC3`, the “activity change, negative = inhibition” value is -12.3% (inactive).

On to `CCN1CCN(C(c2ccc(C)cc2)c2c(O)cc(C)n(Cc3ccco3)c2=O)CC1` (stereo not drawn), for which the “activity change, negative = inhibition” value was -18.8% (inactive).

As for `CCc1cccc(NC(=O)CSc2nccn2C)c1`, the “activity change, negative = inhibition” value was -13.5% (inactive).

Regarding `CCOC(=O)C[C@H]1c2ccc(C(F)(F)F)cc2S(=O)(=O)N1c1ccccc1`, the “activity change, negative = inhibition” value is -11% (inactive).

Take `COc1cc(O)c2c(=O)c3c(O)c(O)ccc3oc2c1OC`: the “activity change, negative = inhibition” value is -13.2% (inactive).

As to `CC(C)(C)n1c(=O)[nH]c2c(c1=O)CCC2`, the “activity change, negative = inhibition” value is -3.5% (inactive).

Take `CCN(CC)S(=O)(=O)c1ccc(C(=O)N=c2sc3cccc(OC)c3n2C)cc1`: the “activity change, negative = inhibition” value is -7.47% (inactive).

With `CC(C)c1ccc(NS(=O)(=O)c2ccc3[nH]cc(C(=O)NC4CCCC4)c(=O)c3c2)cc1`, the Potency was 31.6 µM (active).

Take `Cc1oc2c(C)c3oc(=O)c(CC(=O)N[C@@H](CC(C)C)C(=O)N[C@@H](Cc4ccccc4)C(=O)O)c(C)c3cc2c1C`: the Potency was 20 µM (active).

In the case of `C#CCOCCOCCOCCNc1nc(N2CCN(C(=O)[C@H](CCC(=O)O)n3cc(C(N)CO)nn3)CC2)nc(N2CCN(C(=O)[C@H](Cc3ccc(O)cc3)n3cc(C(N)[C@H](C)CC)nn3)CC2)n1` (stereo partly drawn), the “activity change, negative = inhibition” value is 1.96% (inactive).

With `COc1ccc(-c2nc3c(c(SCC(=O)Nc4ccc(C(=O)O)cc4)n2)Cc2ccccc2O3)cc1`, the Potency was 7.94 µM (active).

In the case of `COc1ccc(Cl)cc1NC(=O)CN(C)Cc1ccc(OC)c(OC)c1`, the “activity change, negative = inhibition” value was -27.5% (inactive).

As to `Cc1ccccc1NC(=O)Cn1c(=O)n(CCc2ccccc2)c(=O)c2ccccc21`, the “activity change, negative = inhibition” value was -18.2% (inactive).

Turning to `Cc1c(C)n(Cc2ccc(Cl)cc2)c2ccc(C(=O)N3CCN(c4ccccc4F)CC3)cc12`, the “activity change, negative = inhibition” value was 0.854% (inactive).

On to `O=C(COc1ccc2c(C(F)(F)F)cc(=O)oc2c1)Nc1ccc2c(c1)OCCO2`, for which the “activity change, negative = inhibition” value is -13.5% (inactive).

With `CC(C)(C)NC(=O)CSc1nc(-c2ccc(F)cc2)cc(C(F)(F)F)n1`, the “activity change, negative = inhibition” value is -14.9% (inactive).

For `CCCCCn1c(CCCNC(=O)c2ccccc2OC)nc2ccccc21`, the “activity change, negative = inhibition” value is -9.44% (inactive).

For the compound `CN1CCN(Cc2nc3cc(NC(=O)COc4ccc([N+](=O)[O-])cc4)ccc3n2C)CC1`, the “activity change, negative = inhibition” value was -2.43% (inactive).

Regarding `Cc1ccc(C)c(N2CCN(C(c3ccccc3)c3nnc(-c4ccccc4)o3)CC2)c1` (stereo not drawn), the “activity change, negative = inhibition” value was -21% (inactive).

As to `O=C(CSc1oc(-c2ccco2)nc1S(=O)(=O)c1ccc(Cl)cc1)c1ccccc1`, the “activity change, negative = inhibition” value is -11% (inactive).

For `O=C(Nc1cc(Cl)cc(Cl)c1)c1ccc2c(c1)N(Cc1cccc(Cl)c1)C(=O)c1ccccc1S2=O` (stereo not drawn), the “activity change, negative = inhibition” value is -22.9% (inactive).

In the case of `Cc1ccc(/C=C/C(=O)Nc2ccc([N+](=O)[O-])c(NC(=O)/C=C/c3ccc(C)o3)c2)o1`, the Potency is 8.91 µM (active).

Consider `Cc1ccc(Cc2cncc(O)c2)cc1S(=O)(=O)O`, for which the Potency was 25.1 µM (active).

Take `CN(C)C(CNC(=O)c1ccc(OCc2cn3ccccc3n2)cc1)c1ccco1` (stereo not drawn): the Potency is 39.8 µM (active).

For the origin of these results see PubChem BioAssay AID588591 (National Center for Advancing Translational Sciences (NCATS), 2011).
